Measurements taken from PubChem BioAssay (EPA / NIEHS).
Results filed as inconclusive are left out. Activity calls are given as the source filed them. How the source made its calls: active means hit-call score of the fitted dose curve at least 0.9, where 1 is the maximum; inconclusive means response in the unintended direction; inactive means score below 0.9.

Experiments:
[1] = target: Adenosine receptor A1 (Bos taurus) (UniProt P28190); assay: NVS_GPCR_bAdoR_NonSelective: NovaScreen (NVS) G Protein-Coupled Receptor Assay for bovine Adenosine Receptor (AdoR), Non-selective Binding (AID 2283244)
Chain of Adenosine receptor A1 (Bos taurus) (P28190 whole entry, looked up): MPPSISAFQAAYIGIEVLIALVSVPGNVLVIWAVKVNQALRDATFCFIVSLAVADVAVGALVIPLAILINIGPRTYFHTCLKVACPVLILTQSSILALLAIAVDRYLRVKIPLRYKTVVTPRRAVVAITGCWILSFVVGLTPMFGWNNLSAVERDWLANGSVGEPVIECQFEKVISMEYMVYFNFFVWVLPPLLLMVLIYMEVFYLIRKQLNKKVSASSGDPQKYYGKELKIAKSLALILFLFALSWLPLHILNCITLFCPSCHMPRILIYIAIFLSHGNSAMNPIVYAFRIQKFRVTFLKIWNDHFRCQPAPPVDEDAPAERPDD
Summary of the method: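 Bovine striatal membranes, radioligand displacement binding, 1 h after dosing, filter-based scintillation counting. Screened in duplicate at 25 uM, then concentration-response up to 50 uM; loss of specific binding relative to DMSO.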

[2] = system: guinea pig Leukotriene B4 Receptor (LTB4), gene 100379538; assay: NVS_GPCR_gLTB4: NovaScreen (NVS) G Protein-Coupled Receptor Assay for guinea pig Leukotriene B4 Receptor (LTB4) (AID 2283247)
Summary of the method: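 Radioligand displacement on guinea pig spleen membranes, filter-based scintillation counting 2 h after dosing. Primary duplicate single point at 25 uM; hits over threshold (e.g. 30% inhibition) run in concentration-response up to 50 uM, DMSO baseline.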

[3] = target: guinea pig Leukotriene D4 Receptor (LTD4), CYSLTR1 (gene 100135514) (UniProt Q2NNR5); assay: NVS_GPCR_gLTD4: NovaScreen (NVS) G Protein-Coupled Receptor Assay for guinea pig Leukotriene D4 Receptor (LTD4) (AID 2283248)
Chain of guinea pig Leukotriene D4 Receptor (LTD4), CYSLTR1 (gene 100135514) (Q2NNR5 whole entry, looked up): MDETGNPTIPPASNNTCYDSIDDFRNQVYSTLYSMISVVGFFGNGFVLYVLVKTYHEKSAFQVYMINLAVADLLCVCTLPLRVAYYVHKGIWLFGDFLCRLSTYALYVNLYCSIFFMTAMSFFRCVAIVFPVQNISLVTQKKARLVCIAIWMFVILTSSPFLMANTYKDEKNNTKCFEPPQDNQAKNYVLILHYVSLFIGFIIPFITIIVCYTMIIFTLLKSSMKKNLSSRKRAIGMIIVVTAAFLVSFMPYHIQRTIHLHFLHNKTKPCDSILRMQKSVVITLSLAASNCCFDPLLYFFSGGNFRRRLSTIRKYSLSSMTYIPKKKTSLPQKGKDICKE
Summary of the method: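 Radioligand displacement on guinea pig lung membranes, 1 h incubation, filtration and scintillation counting; DMSO as negative control. Duplicate 25 uM primary screen, then singleton concentration-response up to 50 uM.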

[4] = target: human Serotonin, 5-Hydroxytryptamine Receptor 5A (5HT5A), HTR5A (gene 3361) (UniProt P47898); assay: NVS_GPCR_h5HT5A: NovaScreen (NVS) G Protein-Coupled Receptor Assay for human Serotonin, 5-Hydroxytryptamine Receptor 5A (5HT5A) (AID 2283251)
Chain of human Serotonin, 5-Hydroxytryptamine Receptor 5A (5HT5A), HTR5A (gene 3361) (P47898 whole entry, looked up): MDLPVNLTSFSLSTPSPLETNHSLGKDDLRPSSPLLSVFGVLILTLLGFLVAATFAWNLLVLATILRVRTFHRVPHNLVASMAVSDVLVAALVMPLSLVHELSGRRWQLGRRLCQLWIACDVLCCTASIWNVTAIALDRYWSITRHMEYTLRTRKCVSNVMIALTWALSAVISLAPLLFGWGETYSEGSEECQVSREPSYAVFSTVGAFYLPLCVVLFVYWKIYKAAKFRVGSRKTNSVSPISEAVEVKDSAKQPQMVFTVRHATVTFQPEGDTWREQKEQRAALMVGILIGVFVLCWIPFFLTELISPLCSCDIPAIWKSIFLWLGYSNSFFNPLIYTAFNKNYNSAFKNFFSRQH
Summary of the method: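 Cell-free radioligand displacement binding on HEK293-derived membrane protein, 1 h incubation, filter-based scintillation counting. Primary screen in duplicate at 25 uM, actives followed in concentration series; loss of signal fitted versus DMSO.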

[5] = target: rat Catechol-O-Methyl Transferase (COMT), Comt (gene 24267) (UniProt P22734); assay: NVS_ENZ_rCOMT: NovaScreen (NVS) Enzymatic Assay for rat Catechol-O-Methyl Transferase (COMT) (AID 2283235)
Chain of rat Catechol-O-Methyl Transferase (COMT), Comt (gene 24267) (P22734 whole entry, looked up): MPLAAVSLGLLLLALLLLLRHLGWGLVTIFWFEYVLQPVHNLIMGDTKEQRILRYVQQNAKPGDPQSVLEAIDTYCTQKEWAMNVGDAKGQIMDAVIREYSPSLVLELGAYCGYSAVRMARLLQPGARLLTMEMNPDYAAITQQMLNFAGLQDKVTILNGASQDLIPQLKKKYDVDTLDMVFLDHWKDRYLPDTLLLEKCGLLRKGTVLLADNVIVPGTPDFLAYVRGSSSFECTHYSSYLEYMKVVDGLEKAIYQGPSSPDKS
Summary of the method: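 Cell-free enzyme activity with protein extracted from rat dorsal striatum, measured by HPLC with absorbance detection. Compounds screened at 25 uM in duplicate; actives then run in concentration-response up to 50 uM, loss of signal versus DMSO.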

[6] = system: rat Monoamine Oxidase, MAO-A, Peripheral (MAOAP), gene 29253; assay: NVS_ENZ_rMAOAP: NovaScreen (NVS) Enzymatic Assay for rat Monoamine Oxidase, MAO-A, Peripheral (MAOAP) (AID 2283237)
Summary of the method: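 Rat liver mitochondrial membranes served as the MAO-A source, with enzyme activity measured by radiometric scintillation counting 1.17 hours after dosing. Loss of signal was fitted against DMSO; primary screen used 25 uM in duplicate, follow-up used concentration series.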

[7] = target: rat Monoamine Oxidase, MAO-B, Central (MAOBC), Maob (gene 25750) (UniProt P19643); assay: NVS_ENZ_rMAOBC: NovaScreen (NVS) Enzymatic Assay for rat Monoamine Oxidase, MAO-B, Central (MAOBC) (AID 2283238)
Chain of rat Monoamine Oxidase, MAO-B, Central (MAOBC), Maob (gene 25750) (P19643 whole entry, looked up): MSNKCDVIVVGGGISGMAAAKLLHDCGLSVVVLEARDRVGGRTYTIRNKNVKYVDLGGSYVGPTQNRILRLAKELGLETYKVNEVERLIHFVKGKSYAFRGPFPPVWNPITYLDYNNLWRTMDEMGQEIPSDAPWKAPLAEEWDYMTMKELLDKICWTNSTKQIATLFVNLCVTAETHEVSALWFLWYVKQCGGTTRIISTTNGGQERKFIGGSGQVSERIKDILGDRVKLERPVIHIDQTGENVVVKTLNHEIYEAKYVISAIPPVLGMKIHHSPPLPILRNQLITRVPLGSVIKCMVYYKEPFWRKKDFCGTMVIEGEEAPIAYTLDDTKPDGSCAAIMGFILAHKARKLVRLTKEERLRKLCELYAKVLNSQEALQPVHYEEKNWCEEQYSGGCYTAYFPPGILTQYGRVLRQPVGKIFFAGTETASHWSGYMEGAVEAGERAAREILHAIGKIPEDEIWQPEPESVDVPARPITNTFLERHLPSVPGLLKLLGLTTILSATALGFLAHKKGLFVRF
Summary of the method: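 Rat brain tissue extract served as the cell-free MAO-B source; enzyme activity was read by scintillation counting 1.17 hours after compound addition. Loss of signal versus DMSO baseline was fitted; primary single-concentration screen at 25 uM, follow-up concentration-response up to 50 uM.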

[8] = target: rat Monoamine Oxidase, MAO-B, Peripheral (MAOBP), Maob (gene 25750) (UniProt P19643); assay: NVS_ENZ_rMAOBP: NovaScreen (NVS) Enzymatic Assay for rat Monoamine Oxidase, MAO-B, Peripheral (MAOBP) (AID 2283242)
Chain of rat Monoamine Oxidase, MAO-B, Peripheral (MAOBP), Maob (gene 25750) (P19643 whole entry, looked up): as above

[9] = system: rat Monoamine Oxidase, MAO-A, Central (MAOAC), gene 29253; assay: NVS_ENZ_rMAOAC: NovaScreen (NVS) Enzymatic Assay for rat Monoamine Oxidase, MAO-A, Central (MAOAC) (AID 2283243);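 further: potency refers to inhibition seen as signal drop below DMSO baseline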
Summary of the method: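 Inhibition of rat brain-derived MAO-A was read by scintillation counting after 1.5 h exposure. Compounds screened first at 25 uM in duplicate, then in dose series if active.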

[10] = target: sheep Cyclooxygenase-2 (Cox2), PTGS2 (gene 443460) (UniProt P79208); assay: NVS_ENZ_oCOX2: NovaScreen (NVS) Enzymatic Assay for sheep Cyclooxygenase-2 (Cox2) (AID 2283231)
Chain of sheep Cyclooxygenase-2 (Cox2), PTGS2 (gene 443460) (P79208 whole entry, looked up): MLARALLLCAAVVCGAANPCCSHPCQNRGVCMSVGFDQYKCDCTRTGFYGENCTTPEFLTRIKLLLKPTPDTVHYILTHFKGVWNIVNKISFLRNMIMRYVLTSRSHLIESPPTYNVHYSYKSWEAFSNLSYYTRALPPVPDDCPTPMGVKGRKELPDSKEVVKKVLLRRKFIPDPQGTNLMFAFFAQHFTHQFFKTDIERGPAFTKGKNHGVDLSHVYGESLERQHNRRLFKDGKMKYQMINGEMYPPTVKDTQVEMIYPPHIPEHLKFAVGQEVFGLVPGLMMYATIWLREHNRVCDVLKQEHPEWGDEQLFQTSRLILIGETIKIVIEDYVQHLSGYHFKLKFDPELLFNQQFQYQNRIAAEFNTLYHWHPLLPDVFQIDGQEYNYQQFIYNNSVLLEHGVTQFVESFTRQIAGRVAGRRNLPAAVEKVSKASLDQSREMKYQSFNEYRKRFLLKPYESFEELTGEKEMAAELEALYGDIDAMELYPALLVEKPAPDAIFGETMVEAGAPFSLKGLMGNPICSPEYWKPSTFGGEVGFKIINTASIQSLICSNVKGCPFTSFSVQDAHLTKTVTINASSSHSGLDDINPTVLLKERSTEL
Summary of the method: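 Enzyme from ovine placenta, cell-free; colorimetric absorbance read 0.66 hour after dosing, loss of signal vs DMSO. Screened in duplicate at 25 uM, then concentration-response up to 50 uM.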

[11] = target: guinea pig Opioid, Kappa 1 Receptor (OpiateK), OPRK1 (gene 100135587) (UniProt P41144); assay: NVS_GPCR_gOpiateK: NovaScreen (NVS) G Protein-Coupled Receptor Assay for guinea pig Opioid, Kappa 1 Receptor (OpiateK) (AID 2283252);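 further: radioligand displacement from kappa opioid receptor in guinea pig cerebellar membranes; active means reduced radioligand binding relative to DMSO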
Chain of guinea pig Opioid, Kappa 1 Receptor (OpiateK), OPRK1 (gene 100135587) (P41144 whole entry, looked up): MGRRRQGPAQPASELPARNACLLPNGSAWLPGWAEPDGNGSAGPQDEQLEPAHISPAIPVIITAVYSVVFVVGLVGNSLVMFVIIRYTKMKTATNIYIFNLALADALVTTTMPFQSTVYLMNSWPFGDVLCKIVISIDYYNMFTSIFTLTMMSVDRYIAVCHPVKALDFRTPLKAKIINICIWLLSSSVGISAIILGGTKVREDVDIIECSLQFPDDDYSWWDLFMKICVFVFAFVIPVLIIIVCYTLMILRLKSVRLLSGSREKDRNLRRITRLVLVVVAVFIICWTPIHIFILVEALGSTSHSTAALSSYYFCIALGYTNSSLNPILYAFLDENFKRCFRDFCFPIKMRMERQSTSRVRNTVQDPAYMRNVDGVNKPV
Summary of the method: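 Guinea pig cerebellar membranes were incubated with a radioligand for 2 h after compound addition; bound radioactivity was read by filter-based scintillation counting. Loss of specific binding relative to DMSO baseline defined activity; primary screen at 25 uM in duplicate.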

[12] = target: sheep Cyclooxygenase-1 (Cox1), PTGS1 (gene 443551) (UniProt P05979); assay: NVS_ENZ_oCOX1: NovaScreen (NVS) Enzymatic Assay for sheep Cyclooxygenase-1 (Cox1) (AID 2283239);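 further: actives reduce cyclooxygenase activity so potencies are for inhibitors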
Chain of sheep Cyclooxygenase-1 (Cox1), PTGS1 (gene 443551) (P05979 whole entry, looked up): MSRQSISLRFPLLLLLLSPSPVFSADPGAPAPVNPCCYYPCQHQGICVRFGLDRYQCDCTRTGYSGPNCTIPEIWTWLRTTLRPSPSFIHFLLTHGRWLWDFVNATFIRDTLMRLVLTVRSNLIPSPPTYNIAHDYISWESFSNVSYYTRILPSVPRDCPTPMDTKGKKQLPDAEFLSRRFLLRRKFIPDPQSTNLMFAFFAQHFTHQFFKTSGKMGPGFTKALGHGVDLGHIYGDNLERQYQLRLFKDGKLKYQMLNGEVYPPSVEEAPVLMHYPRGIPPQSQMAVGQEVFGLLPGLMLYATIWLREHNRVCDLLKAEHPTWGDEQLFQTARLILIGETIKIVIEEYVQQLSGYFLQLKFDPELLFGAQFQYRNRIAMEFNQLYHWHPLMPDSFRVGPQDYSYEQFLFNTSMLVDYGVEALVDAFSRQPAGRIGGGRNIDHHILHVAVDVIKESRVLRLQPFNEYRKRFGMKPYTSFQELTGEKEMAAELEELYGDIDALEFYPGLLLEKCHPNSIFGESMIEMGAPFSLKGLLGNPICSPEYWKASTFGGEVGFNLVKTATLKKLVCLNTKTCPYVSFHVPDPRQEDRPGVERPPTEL
Summary of the method: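 COX1 from ovine seminal vesicles, activity read colorimetrically about 0.66 h after dosing. Primary screen in duplicate at 25 uM; actives retested in concentration series; loss of signal fitted versus DMSO.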

[13] = target: rat Adenylate Cyclase, Forskolin Stimulated, Adcy5 (gene 64532) (UniProt Q04400); assay: NVS_ENZ_rACFSKBinding: NovaScreen (NVS) Enzymatic Assay for rat Adenylate Cyclase, Forskolin Stimulated (AID 2283232)
Summary of the method: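 Rat forebrain membrane preparation, cell-free, read 1 h after dosing by filter-based scintillation counting. Primary screen in duplicate at 25 uM; actives (e.g. ≥30% inhibition) rerun in concentration-response up to 50 uM; fit versus DMSO.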

[14] = target: human Serotonin, 5-Hydroxytryptamine Receptor 6 (5HT6), HTR6 (gene 3362) (UniProt P50406); assay: NVS_GPCR_h5HT6: NovaScreen (NVS) G Protein-Coupled Receptor Assay for human Serotonin, 5-Hydroxytryptamine Receptor 6 (5HT6) (AID 2283253)
Chain of human Serotonin, 5-Hydroxytryptamine Receptor 6 (5HT6), HTR6 (gene 3362) (P50406 whole entry, looked up): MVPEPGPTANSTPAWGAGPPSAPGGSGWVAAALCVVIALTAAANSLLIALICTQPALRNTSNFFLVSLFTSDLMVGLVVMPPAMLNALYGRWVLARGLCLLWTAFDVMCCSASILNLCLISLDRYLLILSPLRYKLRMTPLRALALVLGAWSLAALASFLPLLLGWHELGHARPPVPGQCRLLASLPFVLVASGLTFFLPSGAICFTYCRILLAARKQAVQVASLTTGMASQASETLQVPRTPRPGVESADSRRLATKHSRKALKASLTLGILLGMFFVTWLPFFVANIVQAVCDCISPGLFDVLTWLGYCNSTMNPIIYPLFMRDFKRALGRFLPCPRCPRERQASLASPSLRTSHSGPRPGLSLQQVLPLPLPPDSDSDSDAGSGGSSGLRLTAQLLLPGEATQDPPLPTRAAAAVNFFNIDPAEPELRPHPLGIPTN
Summary of the method: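 Radioligand binding to 5HT6 in HEK293-derived membranes, cell-free, 1 h after dosing; bound ligand measured by filter-based scintillation counting. Primary screen in duplicate at 25 uM; actives retested in concentration series.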

[15] = NVS_GPCR_bNPY_NonSelective: NovaScreen (NVS) G Protein-Coupled Receptor Assay for bovine Neuropeptide Y (NPY) Receptor, Non-selective Binding (AID 2283245)
Summary of the method: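 Bovine hippocampal membranes incubated 1 hour with radioligand and test chemical. Bound ligand measured by filter-based scintillation counting. Single-concentration screen at 25 uM in duplicate, then concentration-response up to 50 uM.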

[16] = target: human Serotonin, 5-Hydroxytryptamine Receptor 2A (5HT2A), HTR2A (gene 3356) (UniProt P28223); assay: NVS_GPCR_h5HT2A: NovaScreen (NVS) G Protein-Coupled Receptor Assay for human Serotonin, 5-Hydroxytryptamine Receptor 2A (5HT2A) (AID 2283249)
Chain of human Serotonin, 5-Hydroxytryptamine Receptor 2A (5HT2A), HTR2A (gene 3356) (P28223 whole entry, looked up): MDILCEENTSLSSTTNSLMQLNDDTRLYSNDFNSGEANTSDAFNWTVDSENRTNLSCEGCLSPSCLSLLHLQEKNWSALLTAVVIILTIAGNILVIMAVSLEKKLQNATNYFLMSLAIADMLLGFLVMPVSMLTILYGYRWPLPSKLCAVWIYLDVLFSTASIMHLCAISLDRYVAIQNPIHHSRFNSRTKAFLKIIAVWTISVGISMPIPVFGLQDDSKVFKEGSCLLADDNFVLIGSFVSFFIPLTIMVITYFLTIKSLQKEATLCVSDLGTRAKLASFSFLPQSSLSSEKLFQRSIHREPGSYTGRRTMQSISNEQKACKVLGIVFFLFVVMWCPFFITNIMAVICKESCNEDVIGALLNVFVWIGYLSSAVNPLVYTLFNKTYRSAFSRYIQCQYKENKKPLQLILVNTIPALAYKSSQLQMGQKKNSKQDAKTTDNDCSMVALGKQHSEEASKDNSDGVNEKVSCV
Summary of the method: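 Human cortex membranes, cell-free radioligand binding; filter-based scintillation read 1.5 h after dosing. Duplicate screen at 25 uM first; displacement of specific binding (loss of signal) versus DMSO.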

[17] = system: guinea pig Muscarinic, Peripheral (Mperiperal) Receptor, Non-selective Binding, gene 100379235; assay: NVS_GPCR_gMPeripheral_NonSelective: NovaScreen (NVS) G Protein-Coupled Receptor Assay for guinea pig Muscarinic, Peripheral (Mperiperal) Receptor, Non-selective Binding (AID 2283250)
Summary of the method: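 Guinea pig bladder membranes, radioligand binding read 1 h after dosing by filter scintillation counting; loss of signal vs DMSO. Primary duplicate screen at 25 uM, then concentration-response up to 50 uM.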

## O=C(O)C(F)(F)C(F)(F)C(F)(F)C(F)(F)C(F)(F)C(F)(F)C(F)(F)C(F)(F)C(F)(F)F
[1]
  outcome: inactive
[2]
  AC50: 11.6 µM (active)
[3]
  outcome: inactive
[4]
  AC50: 20.7 µM (active)

## CCC(C)c1cc([N+](=O)[O-])cc([N+](=O)[O-])c1O (stereo unspecified)
[5]
  AC50: 1.1 µM (active)
[2]
  outcome: inactive

## Cc1cc(O)ccc1Cl
[6]
  AC50: 19.1 µM (active)
[7]
  AC50: 13.6 µM (active)
[8]
  AC50: 25 µM (active)
[9]
  AC50: 18.5 µM (active)

## CCC(=O)O[C@H]1CC[C@H]2[C@@H]3CCC4=CC(=O)CC[C@]4(C)[C@H]3CC[C@]12C
[10]
  outcome: inactive

## CC1=C2C[C@H]3[C@@H](CC=C4C[C@@H](O)CC[C@@]43C)[C@@H]2CC[C@]12O[C@@H]1C[C@H](C)CN[C@H]1[C@H]2C
[8]
  outcome: inactive
[11]
  AC50: 1.33 µM (active)

## Clc1ccc(C(c2ccccc2Cl)C(Cl)(Cl)Cl)cc1 (stereo unspecified)
[12]
  outcome: inactive

## Clc1ccc(Cl)cc1
[10]
  AC50: 15.8 µM (active)
[1]
  outcome: inactive

## CC(C)(c1ccccc1)c1ccc(O)cc1
[13]
  outcome: inactive
[7]
  outcome: inactive
[8]
  outcome: inactive
[2]
  AC50: 7.09 µM (active)
[4]
  AC50: 25 µM (active)
[14]
  AC50: 4.96 µM (active)

## CCSC(=O)N(CC)C1CCCCC1
[8]
  AC50: 32.8 µM (active)

## NS(=O)(=O)C(F)(F)C(F)(F)C(F)(F)C(F)(F)C(F)(F)C(F)(F)C(F)(F)C(F)(F)F
[1]
  AC50: 13.1 µM (active)

## CCC(C)(c1ccc(O)cc1)c1ccc(O)cc1
[2]
  AC50: 6.38 µM (active)
[4]
  AC50: 13.4 µM (active)
[11]
  outcome: inactive
[14]
  AC50: 6.29 µM (active)

## ClC(Cl)=C(c1ccc(Cl)cc1)c1ccc(Cl)cc1
[12]
  outcome: inactive

## CO/C=C(/C(=O)OC)c1ccccc1COc1cccc(C(F)(F)F)n1
[15]
  outcome: inactive

## CCOCCOC(C)=O
[7]
  outcome: inactive

## CCCCCCCCCC[N+](C)(C)CCCCCCCCCC
[9]
  AC50: 34 µM (active)
[15]
  AC50: 22.5 µM (active)
[16]
  AC50: 5 µM (active)
[17]
  AC50: 25 µM (active)
[4]
  AC50: 9.63 µM (active)
[14]
  AC50: 13.9 µM (active)

## N#Cc1ccc(N(CC(N)=O)CC(F)(F)F)cc1C(F)(F)F
[10]
  AC50: 6.58 µM (active)

## O=C(O)C(F)(F)C(F)(F)C(F)(F)C(F)(F)C(F)(F)C(F)(F)C(F)(F)C(F)(F)F
[2]
  AC50: 25 µM (active)
[3]
  outcome: inactive
[4]
  AC50: 17.7 µM (active)
